Structures are written as SMILES. About 5,300 (4.4%) of roughly 120,000 compounds were called active. Roughly 22% stayed inconclusive and do not appear here. For the sample, actives were picked, then their nearest neighbours and some compounds at random. A number with no mark means an inactive call. Calls follow the shape of the dose curve; as a rule, active = well fitted inhibition curve with a large enough effect; inconclusive = small, poorly fitted or top-dose-only effect; inactive = no such curve, though single readings can be large or run the other way.
Potency is read from the fitted curve at half-maximal effect.

The test can be described thus: qHTS Primary assay for Inhibitors of Plasmodium falciparum Dd2 growth in vitro. Also: nearly all actives have a fitted effect of over 65% in size. Conditions: P. falciparum Dd2 growth, SYBR Green, 72 h; series mostly up to 28.9 µM; activity, negative = inhibition: at the top concentration. From the text:
Malaria, a parasitic disease spread to humans through the bite of a Plasmodium infected Anopheles mosquito, continues to be a global health burden affecting millions of people, with an estimated 228 million cases and 405,000 deaths in 2018. Concerns about safety and limitations of current antimalarial treatments strongly emphasize the need to develop new therapeutic options. The scarce number of chemotypes and validated drug targets with efficacy against the liver stage, have hindered development of new antimalarials. To address this, a chemoprophylactic drug discovery effort was conducted through a combined phenotypic high-throughput asexual blood stage and liver stage screen, providing a robust foundation to identify liver-stage active lead chemotypes. Compounds were initially screened against Plasmodium falciparum Dd2 strain parasites using a in vitro SYBRGreen-1 based 72 hr proliferation assay to identify novel chemotypes to advance to liver stage assays. NIH/NCATS Early Translation Branch Assay Submitter (PI): Anton Simeonov Ph.D.
Malaria-vivax Assay Protocol: PROTOCOL TABLE (as described by Inglese et al., 2007) SEQUENCE No. (e.g., 1, 2, 3, etc.); […] (e.g., Cells, Incubation, Reagent, etc.); VALUE; DESCRIPTION SEQUENCE, Parameter, Description 1; Reagent; 3 uL complete malaria growth medium, 1536 TC treated Black clear bottom plate 2; Controls; 23 nL positive control artesunate (300 nM final) to column 1; Neutral control DMSO to columns 2-4 3; Compound; 23 nL of compounds in dose response concentration (29 uM to 0.5 nM final) 4; Reagent; 5 uL malaria infected red blood cells (2.5% hematocrit final, 0.3% parasitemia 5; Time; 72 hours at 37C (5% O2, 5% CO2, 90% N2; 95% Rh) 6; Reagent; 2 uL lysis buffer/SYBRGreen-1, 25 sec shake immediately following dispense 7; Time; ~16 hours at 37C (5% O2, 5% CO2, 90% N2; 95% Rh) 8; Detector; EnVision (PerkinElmer) bottom read at 485/14nm excitation and 535/25 nm emission NOTES (numbers refer to sequence above): 1; Complete Malaria Growth Media: 1X RPMI-1640 w/L-glutamine, 5.5g/L Albumax II, 367 uM Hypoxanthine, 25 mM HEPES, 0.25% Sodium Bicarbonate, 35 uM Gentamicin sulfate 2; Controls were added using the Kalypsis Pintool (Wako USA) equipped with 1536 pinhead 3; Compounds were added in a 7-point, titration with a high final concentration of 29 uM by Pintool from seven inter-plate titrations of library plates and two DMSO control plates at the beginning and end (see Yasgar et al., 2008). 4; Red blood cells infected with Plasmodium falciparum Dd2 parasites were used. 6; Lysis buffer: 20 mM Tris-HCl, 10 mM EDTA, 0.16% Saponin, 1.6% Triton-X, 10X SYBR Green. REFERENCE: Inglese J, Shamu CE, Guy RK. 2007. Reporting data from high-throughput screening of small-molecule libraries. Nat Chem Biol. doi:10.1038/nchembio0807-438 Yasgar A, Shinn P, Jadhav A, Auld D, Michael S, Zheng W, Austin CP, Inglese J, Simeonov A. 2008. Compound Management for Quantitative High-Throughput Screening. J Lab Autom 13:79-89. doi:10.1016/j.jala.2007.12.004
(Quantitative high-throughput screening tests each substance at several concentrations.)
For the compound `O=C1NCCCCCN(Cc2cccnc2)[C@@H]2CN(C(=O)C3CCCCC3)CC[C@@H]12`, the “activity, negative = inhibition” value is 6.03%.
For the compound `CCC(C(=O)NCCn1ccn2nc(-c3ccc(F)cc3)cc2c1=O)c1ccccc1` (stereo not given), the “activity, negative = inhibition” value was -4.99%.
On to `CC(C)c1noc(-c2cn(C3CCN(C(=O)COc4ccc(F)cc4)CC3)nn2)n1`, for which the Potency was 10 µM (active).
Take `O=C(c1ccccc1F)N1CC(Oc2cccc(-c3nc(-c4ccccc4)no3)c2)C1`: the activity, negative = inhibition was 36.6% [at 5.79 µM].
Still for that read-out and setting: the figure for `C=CCN(C)C(=O)[C@@H](C)C1CC[C@@]2(C)Cc3sc(Nc4c(Cl)cccc4Cl)nc3[C@@H](C)[C@@H]2[C@H]1O` (stereo not given in full) is -6.82%; for `O=C(NCc1ccco1)N1CC2CC(C1)[C@H]1CCCC(=O)N1C2` (stereo not given in full) it is -10.7%.
For `CCc1ccc(NC(=O)c2sc3nc4c(cc3c2N)CN(CC)CC4)cc1`, the Potency was 11.2 µM (active).
The same measure, in the same setting: the figure for `COc1ccccc1C(=O)NCCn1cc(SCc2ccccc2Cl)c2ccccc21` is 3.98 µM (active).
With `CCOC(=O)c1ccc(N2C(=O)c3[nH]nc(-c4ccccc4)c3C2c2ccc(C(C)C)cc2)cc1` (stereo not given), the Potency was 7.94 µM (active).
As for `COCCC1(NS(C)(=O)=O)CCN(C(=O)c2ccc(C#N)cc2)CC1`, the “activity, negative = inhibition” value is -5.57%.
Still for that read-out and setting: in the case of `O=Cc1cccc(-c2cc(F)cc(F)c2)c1` it was 20.8% [at 44.1 µM].
The same measure, in the same setting: in the case of `COc1ccccc1-c1cnc(NC(=O)c2ccc(Cl)cc2)c2c1CCO2` it was 6.83% [at 44.1 µM]; in that of `O=C(Nc1ccc([C@@H](O)[C@H]2COCC(=O)N2CCCc2ccccc2)cc1)C1CC1`, -25.8% [at 44.1 µM].
Take `NCC(=O)N1CCCC2(Cc3ccccc3CN2C(=O)c2cccc(Cl)c2)C1` (stereo not given): the Potency is 11.2 µM (active).
Turning to `O=C(c1ccccn1)N1CCC(N(C(=O)NCCc2ccccc2)C2CCOCC2)CC1`, the “activity, negative = inhibition” value was -16%.
Take `O=C1CCC(C(=O)NCc2ccc(-c3cnc4c(Oc5ccccc5)nccn34)cc2)N1` (stereo not given): the “activity, negative = inhibition” value was -8.65% [at 44.1 µM].
Consider `NS(=O)(=O)c1ccc(NC(=O)COc2ccc(S(=O)(=O)NC3CCCCC3)cc2)cc1`, for which the “activity, negative = inhibition” value is 7.37%.
As for `O=C(c1ccccc1)N1CCC2(CC1)C(=O)NCN2C(=O)CCCN1CCCC1`, the “activity, negative = inhibition” value was -16.4%.
`O=C(c1cnc[nH]1)N1C[C@@H](COCC2CC2)[C@H](c2ccccn2)C1`: the “activity, negative = inhibition” value is -19.5%.
In the case of `CN1C(=O)CC(C(=O)O)C12CCN(Cc1cccc(OC(F)F)c1)CC2` (stereo not given), the call was inactive.
On to `Cc1ccc2c(C(=O)O)cc(NC(=O)C(C)C)cc2n1`, for which the compound was classed as inactive.
In the case of `CCNC(=O)c1c(C)oc2c1CN(C(=O)CCc1ccccc1)CC2`, the outcome was inactive.
The same measure, in the same setting: the entry for `Cc1ccccc1NC(=O)c1cc2c([nH]c1=O)CC(C)(C)CC2=O` is “inactive”; for `COC(=O)c1ccc(NC(=O)c2cc(S(=O)(=O)N3CCC(C)CC3)cn2C)cc1` it is “inactive”.
For `CCOC(=O)c1c(NC(=O)c2cc(-c3ccc(Cl)cc3)on2)sc2c1CCCC2`, the result was inactive.
On to `O=C1Cc2c(-c3ccc(Oc4ccccc4)cc3)n[nH]c2CN1CCc1ccncc1`, for which the Potency was 11.2 µM (active).
As for `C=CCN(C)C(=O)C[C@@H]1c2nc(NC(=O)c3ccc(C(C)(C)C)cc3)sc2C[C@@H]2[C@](C)(CO)[C@H](O)CC[C@]21C`, the Potency is 3.98 µM (active).
In the case of `CC(C)Oc1cccc(-c2n[nH]c3c2CC(=O)N(Cc2ccccc2)C3)c1`, the “outcome” value was “inactive [at 44.1 µM]”.
For `O=C(NCCC1CCN(C(=O)Nc2ccccc2F)CC1)c1ccccc1`, the “activity, negative = inhibition” value was -16.1%.
Still for that read-out and setting: the figure for `Cc1cccnc1NC(=O)C1c2ccccc2C(=O)N(C2CCCC2)C12CCCC2` (stereo not given) is -16.7%.
For `COCCOc1ccnc(-c2noc([C@@H]3CCCN3Cc3ccc(Cl)cc3)n2)c1`, the Potency was 3.98 µM (active).
Regarding `Cc1cc(C)cc(C(=O)NCCc2noc(C)n2)c1`, the “activity, negative = inhibition” value was -20.8%.
Same read-out and setting: in the case of `CC1=C[C@@H](CN2CCN(CCO)CC2)[C@H](C(C)C)C[C@H]1Cc1nnc(-c2ccc(C)cc2)o1` it was -0.227%.
Consider `COc1cccc(-c2ccnc3nc(Cc4cc(F)cc(F)c4)nn23)c1`, for which the Potency is 10 µM (active).
For the compound `CC(=O)N1CCC(C(=O)NCC(=O)N2CCCCCCNC(=O)CC2c2ccccc2)CC1` (stereo not given), the “activity, negative = inhibition” value was 28.6%.
The same measure, in the same setting: in the case of `CC(=O)N1CCN(Cc2ccc(C(F)(F)F)c(F)c2)CC(O)C1` (stereo not given) it was -0.88%; in that of `C[C@]1(O)CCN(C(=O)c2ccc(N3CC(=O)NC3=O)cc2)C[C@@H]1O`, -0.0782%.
The same measure, in the same setting: in the case of `O=C(NC1CCCC1)N1CC2CC(C1)[C@H]1CCCC(=O)N1C2` (stereo not given in full) it was 6.81%; in that of `CC(=O)c1ccc(NC(=O)COc2ccccc2-c2nc(-c3ccccc3)no2)cc1`, 31%; in that of `O=C(Cn1ccn2nc(-c3ccccc3)c(CO)c2c1=O)Nc1cc(F)ccc1Cl`, 5.55%.
The same measure, in the same setting: in the case of `COc1ccccc1C(=O)N1CCCC(n2cc(-c3nc(-c4ccccc4)no3)nn2)C1` (stereo not given) it was -20.6%.
As to `CC(C)(C)c1nc(C(=O)N2CCOCC2)n2ccccc12`, the outcome was inactive.
Regarding `O=C(c1cc(F)ccc1F)N1CCCCCC1c1nnc(-c2ccccc2)o1` (stereo not given), the outcome was inactive.
Turning to `O=C(CCc1conc1-c1ccccc1)NCc1ccco1`, the result was inactive.
Consider `Oc1ccccc1CN1C[C@H](O)C[C@H]1c1nc(Cc2ccc(F)cc2Cl)no1`, for which the “outcome” value was “inactive [at 44.1 µM]”.
